Screening results from PubChem.
This is a sample that favours compounds with a hit; in the whole collection about 7.5% have one here.
RORg inh: qHTS for inhibitors of ROR gamma transcriptional activity | Nuclear receptor ROR-gamma (Mus musculus), P51450 | Drosophila S2 Gal4-RORgamma UAS-luciferase reporter, 20 h | Potency, µM (doses to about 53.6 µM), hits mostly inhibitors | 310,000 compounds, 5.4% hits | AID 2551, 2010; note: nearly all actives have a fitted effect of over 60% in size
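Read-out: Photinus luciferase luminescence; inhibitors lower reporter signal. Insect Schneider cells with Gal4-ROR gamma fusion under metallothionein promoter, UAS reporter; 700 uM final copper sulfate induction, 20 hr, ambient temperature.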
TSHR antag: Antagonists of the Thyroid Stimulating Hormone Receptor: HTS campaign. Thyrotropin receptor (Homo sapiens), P16473. TSHR-expressing cells, TSH-stimulated cAMP HTRF, 2 h; hits give low values. activity change, negative = inhibition, % at 11.5 µM. 330,000 compounds, 0.2% hits. AID 504810, 2011;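 active = activity change below a set negative limit, meaning inhibition stronger than a set level, cut at about -70% in these data; inconclusive = activity change between two set negative limits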
Target sequence (P16473 whole entry, looked up): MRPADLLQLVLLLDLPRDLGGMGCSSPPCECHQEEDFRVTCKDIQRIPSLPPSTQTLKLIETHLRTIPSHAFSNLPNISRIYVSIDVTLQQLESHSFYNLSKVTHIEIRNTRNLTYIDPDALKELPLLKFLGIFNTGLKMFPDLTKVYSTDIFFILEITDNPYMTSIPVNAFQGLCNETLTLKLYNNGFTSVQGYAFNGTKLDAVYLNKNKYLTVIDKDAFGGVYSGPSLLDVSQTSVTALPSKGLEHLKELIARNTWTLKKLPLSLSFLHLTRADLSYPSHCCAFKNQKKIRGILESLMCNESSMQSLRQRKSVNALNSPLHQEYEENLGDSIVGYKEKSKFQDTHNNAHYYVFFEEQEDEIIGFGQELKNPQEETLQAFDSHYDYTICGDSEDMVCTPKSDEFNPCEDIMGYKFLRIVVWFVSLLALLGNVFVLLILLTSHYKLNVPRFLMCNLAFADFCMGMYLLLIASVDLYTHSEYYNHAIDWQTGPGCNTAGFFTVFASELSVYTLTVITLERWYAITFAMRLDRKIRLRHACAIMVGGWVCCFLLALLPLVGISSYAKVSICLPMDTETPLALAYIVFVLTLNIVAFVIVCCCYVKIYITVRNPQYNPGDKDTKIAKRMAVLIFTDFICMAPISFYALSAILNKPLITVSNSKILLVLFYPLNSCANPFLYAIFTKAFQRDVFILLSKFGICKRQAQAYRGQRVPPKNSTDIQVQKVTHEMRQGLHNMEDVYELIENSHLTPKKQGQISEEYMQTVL
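Inhibition of cAMP made by TSHR-expressing cells under TSH stimulation (4nM final, EC80; 2 h, 37 deg C) is quantified with a one-step lysis HTRF kit, anti-cAMP cryptate versus cAMP-d2.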
ELG1 repair inh: qHTS screen for small molecules that inhibit ELG1-dependent DNA repair in human embryonic kidney (HEK293T) cells expressing luciferase-tagged ELG1. HEK293T ELG1-luciferase reporter, luminescence, 16 h; DNA damage induced by 5-fluorouridine. Potency, µM (doses to about 46.1 µM), actives largely listed as inhibitors. AID 504467, 2011. 330,000 compounds, 2.3% hits; note: nearly all actives have a fitted effect of over 55% in size
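Cells (2,000 per well) received 5-fluorouridine plus test compound or DMSO and were incubated 16 hr at 37 °C, 5% CO2. Luciferase activity was read by luminescence 30 min after ONE-Glo addition; signal suppression marked inhibition of damage-induced ELG1 function.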
B2AR arrestin: qHTS assay of beta-arrestin-biased ligands of beta2-adrenergic receptor; 330,000 compounds, 0.02% hits; Beta-2 adrenergic receptor (Homo sapiens), P07550; Potency, µM (doses to about 46.1 µM), usual class: activators; beta-arrestin recruitment to beta2AR, cell-based reporter; note: nearly all actives have a fitted effect of over 65% in size
Gal4-VP16 FLuc: VP16 counterscreen qHTS for inhibitors of ROR gamma transcriptional activity | AID 2546, 2010 | Drosophila S2 Gal4-VP16 UAS-luciferase, luminescence, 20 h | 310,000 compounds, 3.5% hits | Potency, µM (titrated, usually from 53.6 µM), usual class: inhibitors;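 note: Gal4-VP16 expression switched on by copper sulfate through the metallothionein promoter; nearly all actives have a fitted effect of over 50% in size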
Hits are given with their value; [ ] = dose if it differs, or a comment. Unless noted, calls come from the whole dose curve; as a rule, active = well fitted curve in the direction sought with a large enough effect; inconclusive = small, poorly fitted or top-dose-only effect, or another doubt; inactive = no such curve, though single readings can be large; an effect the other way counts as inactive or inconclusive.

What do the screens show for `Cc1cccc2sc(NC(=O)C3CCCN(S(=O)(=O)c4cccc5nonc45)C3)nc12` (centres undefined)?
RORg inh: inconclusive; TSHR antag: inactive; ELG1 repair inh: inconclusive; B2AR arrestin: inactive; Gal4-VP16 FLuc: inconclusive

What do the screens show for `CCN1C(=O)[C@H]2[C@H]3[C@H](O)[C@H](O)C/C(=N/OCC(C)C)[C@H]3CC[C@@H]2C1=O`?
RORg inh: inactive[10 µM]; Gal4-VP16 FLuc: inactive[10 µM]

How did CC(C)C[C@H](NC(=O)c1nc[nH]c1C(=O)NCc1ccc(CNC(=O)OC(C)(C)C)cc1)C(=O)OC(C)(C)C do in these assays?
RORg inh: 13µM; TSHR antag: inactive; ELG1 repair inh: inconclusive; B2AR arrestin: inactive; Gal4-VP16 FLuc: inconclusive

What do the screens show for `CCCNS(=O)(=O)c1ccc(CCC(=O)Nc2cc(Cl)ccc2Oc2ccccc2)cc1`?
RORg inh: inconclusive; TSHR antag: inactive; ELG1 repair inh: 23.1µM; B2AR arrestin: inactive; Gal4-VP16 FLuc: inactive

Results for CCOc1ccc(N=C2NC(=O)S/C2=C\c2ccc(N(C)C)cc2)cc1 ?
RORg inh: inactive; TSHR antag: inactive; ELG1 repair inh: inconclusive; B2AR arrestin: inactive; Gal4-VP16 FLuc: inactive

Results for O=C(Nc1ncc(Cc2cccc([N+](=O)[O-])c2)s1)c1ccco1 ?
RORg inh: inconclusive; TSHR antag: inactive; ELG1 repair inh: inactive; B2AR arrestin: inactive; Gal4-VP16 FLuc: inconclusive

How did CCOC(=O)CC(Nc1nc(N2CCOCC2)nc(N2CCOCC2)n1)c1ccccc1Cl (centres undefined) do in these assays?
RORg inh: inactive; TSHR antag: inactive; ELG1 repair inh: 9.2µM; B2AR arrestin: inactive; Gal4-VP16 FLuc: inactive

Results for Clc1ccccc1OCCn1cnc2ccccc21 ?
RORg inh: inactive; TSHR antag: inactive; ELG1 repair inh: inconclusive; B2AR arrestin: inactive; Gal4-VP16 FLuc: inactive

How did COCCn1cnnc1SCC(=O)Nc1ccc(N2CCCCC2)cc1 do in these assays?
TSHR antag: inactive; ELG1 repair inh: inconclusive; B2AR arrestin: inactive

What do the screens show for `COc1ccc(/C=N/Nc2nc(-c3cccc(S(=O)(=O)N4CCCC4)c3)cs2)cc1OC`?
RORg inh: inactive; TSHR antag: inactive; ELG1 repair inh: inconclusive; B2AR arrestin: inactive; Gal4-VP16 FLuc: inactive

Results for CCCCCCCCCCCCCCCC(=O)NCC(=O)O ?
RORg inh: inactive; Gal4-VP16 FLuc: inactive

What do the screens show for `COCCNC(=O)c1c[nH]c2ccc(S(=O)(=O)Nc3ccccc3F)cc2c1=O`?
RORg inh: inactive; TSHR antag: inactive; ELG1 repair inh: inactive; B2AR arrestin: inactive; Gal4-VP16 FLuc: inactive

Results for O=C(NC(=S)NCCN1CCOCC1)c1ccc(Cl)cc1Cl ?
RORg inh: 3.98µM; TSHR antag: inactive; ELG1 repair inh: inconclusive; B2AR arrestin: inactive; Gal4-VP16 FLuc: inconclusive

Results for Cc1csc(NC(=O)C2COc3ccccc3O2)n1 (centres undefined) ?
RORg inh: 14.1µM; TSHR antag: inactive; ELG1 repair inh: inconclusive; B2AR arrestin: inactive; Gal4-VP16 FLuc: 11.2µM

How did Cc1ccccc1NC(=S)N1CCN(c2ccccc2)CC1 do in these assays?
RORg inh: 10µM; TSHR antag: inactive; ELG1 repair inh: inactive; B2AR arrestin: inactive; Gal4-VP16 FLuc: 20µM

Results for Cc1nnc(-c2ccccc2)c(=O)n1/N=C/c1c(O)ccc2ccccc12 ?
RORg inh: inconclusive; TSHR antag: inactive; ELG1 repair inh: inconclusive; B2AR arrestin: inactive; Gal4-VP16 FLuc: 18µM

Results for O=C(Nc1ccc2c(c1)oc1ccc(S(=O)(=O)N3CCCC3)cc12)C1CC1 ?
RORg inh: inactive; TSHR antag: inactive; ELG1 repair inh: 16µM; B2AR arrestin: inactive; Gal4-VP16 FLuc: inactive

How did COCC(=O)N1CCC[C@@]2(CCN(C(=O)Nc3cccc(C#N)c3)C2)C1 do in these assays?
RORg inh: inactive; Gal4-VP16 FLuc: inactive

Results for CCC1CCCCN1Cc1ccc(OC)c(C)c1C (centres undefined) ?
RORg inh: 11.2µM; TSHR antag: inactive; ELG1 repair inh: inactive; B2AR arrestin: inactive; Gal4-VP16 FLuc: inactive

Results for O=C(/C=C/Nc1ccc(F)cc1F)c1ccco1 ?
RORg inh: 7.94µM; TSHR antag: inactive; ELG1 repair inh: inconclusive; B2AR arrestin: inactive; Gal4-VP16 FLuc: 7.08µM

What do the screens show for `Fc1ccc(Nc2nc(N3CCOCC3)nc(N3CCOCC3)n2)cc1Cl`?
RORg inh: inactive; TSHR antag: inactive; ELG1 repair inh: inconclusive; B2AR arrestin: inactive; Gal4-VP16 FLuc: inactive

What do the screens show for `COC(=O)/C(=C1\OC(=O)C(c2ccccc2)C1=O)c1ccccc1` (centres undefined)?
RORg inh: inconclusive; Gal4-VP16 FLuc: inactive

How did Cc1ccc2c(Cl)c(C(=O)Nc3cccnc3)sc2c1 do in these assays?
RORg inh: inactive; TSHR antag: inactive; ELG1 repair inh: 8.2µM; B2AR arrestin: inactive; Gal4-VP16 FLuc: inactive

What do the screens show for `Cc1c(CCC(=O)O)c(=O)oc2cc3occ(-c4ccc(Cl)cc4)c3cc12`?
RORg inh: inactive; TSHR antag: inactive; ELG1 repair inh: inactive; B2AR arrestin: inactive; Gal4-VP16 FLuc: inactive

How did CC1(C)C2CCC1(C)C(NC(=O)/C=C/c1ccccc1)C2 (centres undefined) do in these assays?
RORg inh: inconclusive; TSHR antag: inactive; ELG1 repair inh: inconclusive; B2AR arrestin: inactive; Gal4-VP16 FLuc: 17.8µM

What do the screens show for `COc1ccccc1/C=C/C=N/N1CCN(Cc2ccccc2)CC1`?
RORg inh: inactive; TSHR antag: inactive; ELG1 repair inh: inactive; B2AR arrestin: inactive; Gal4-VP16 FLuc: inconclusive

Results for CC1(NC(=O)Cc2c(Cl)cccc2Cl)CCS(=O)(=O)C1 (centres undefined) ?
TSHR antag: inactive; ELG1 repair inh: inactive; B2AR arrestin: inactive

How did O=[N+]([O-])c1cc(CN2CCOCC2)c2cccnc2c1O do in these assays?
RORg inh: inactive; TSHR antag: inactive; ELG1 repair inh: inactive; B2AR arrestin: inactive; Gal4-VP16 FLuc: inactive

What do the screens show for `C=CCSC[C@@H]1Nc2cc(Cl)c(S(N)(=O)=O)cc2S(=O)(=O)N1`?
RORg inh: inactive; Gal4-VP16 FLuc: inactive

What do the screens show for `Cc1ccc(C)c(OCC(=O)Nc2ccc(S(=O)(=O)Nc3ncccn3)cc2)c1`?
RORg inh: inactive; TSHR antag: inactive; ELG1 repair inh: inactive; B2AR arrestin: inactive; Gal4-VP16 FLuc: inactive

Results for COc1cccc([C@@H]2Oc3ccc(OC)cc3C[C@H]2OC(=O)NS(=O)(=O)c2ccc(C)cc2)c1 ?
RORg inh: inconclusive; Gal4-VP16 FLuc: inactive

Results for Cc1ccc(-c2csc(N3CCN(c4cc5c(cc4Cl)nc(C)n5CCN4CCCCC4)CC3)n2)cc1 ?
RORg inh: 11µM; TSHR antag: inactive; ELG1 repair inh: inactive; B2AR arrestin: inactive; Gal4-VP16 FLuc: inconclusive

What do the screens show for `O=C(N/N=C\c1cc(Br)ccc1O)c1ccc(S(=O)(=O)N2CCCCC2)cc1`?
RORg inh: 3.5µM; TSHR antag: inactive; ELG1 repair inh: inconclusive; B2AR arrestin: inactive; Gal4-VP16 FLuc: 4µM
